M1 antag: antagonists of rat M1 muscarinic receptor; CHO-M1 cells, Fluo-4 calcium, ACh EC80 antagonist mode; stronger effect = lower value; B-score at 10 µM; 3.4% of 64,000 active;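 active = calcium fluorescence response, raw or row-and-column corrected B-score, differing from the plate sample mean either way at a set confidence level, mostly lower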
Autofluor 339: intrinsic fluorescence of library compounds, ex339/em460 – biochemical, MLSMR library, data from DPM-DC assay, artefact control, profiling panel. compound autofluorescence, ex339/em460 nm, NADH buffer; stronger effect = higher value; 1 = no-compound wells, NADH background. AID 709. fluorescence fold increase at 10 µM. 5.5% of 65,000 active;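 active = at 10 µM, mean starting fluorescence two-fold or more over control wells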;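 note: signal is the first read of a kinetic run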
M1 ag: M1 muscarinic receptor agonism. CHO-M1 cells, Fluo-4 calcium fluorescence, agonist mode; stronger effect = higher value. 3% of 64,000 active. B-score at 10 µM;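 active = fluorescence rise, raw or as B-score row- and column-corrected plate score, outside the 99.7% band of its plate's samples, either direction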
WNV protease inh: WNV NS2B-NS3 proteinase inhibition | P06935 | WNV NS2B-NS3 protease, fluorogenic substrate Ex360/Em465; stronger effect = lower value | z-score (no concentration beside the values) | 0.18% of 65,000 active; in the data active = z-score below about -3
Target sequence (P06935 1371-1501 limits assumed): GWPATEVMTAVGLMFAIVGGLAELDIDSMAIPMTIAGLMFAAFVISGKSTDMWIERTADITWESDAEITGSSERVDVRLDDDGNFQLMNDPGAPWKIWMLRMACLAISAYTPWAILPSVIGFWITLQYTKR
Target sequence (P06935 1502-1679 limits assumed): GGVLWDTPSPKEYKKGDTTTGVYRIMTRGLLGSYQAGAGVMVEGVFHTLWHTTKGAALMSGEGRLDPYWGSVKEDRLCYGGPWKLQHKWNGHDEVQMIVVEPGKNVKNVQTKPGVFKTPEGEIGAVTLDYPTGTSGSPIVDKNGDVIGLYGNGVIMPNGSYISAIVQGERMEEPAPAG
Abs 340nm: absorbance at 340 nm. compound absorbance at 340 nm, fold over control. 65,000 tested, under 10 active. fold change at 10 µM;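 active = at 10 µM dose, initial 340 nm absorbance at least 2 fold that of control wells; inactive = change under 2 fold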;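 note: initial absorbance extrapolated from kinetic A340 decline of NADH oxidation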
BAP1 block: human BAP1 deubiquitinase inhibition; recombinant BAP1, Ub-AMC hydrolysis fluorescence kinetic; stronger effect = lower value; calls only at 20 µM; 0.48% of 72,000 active; AID 436;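 active = activity remaining at or below 50% of control, provided the compound also passes the data quality filters; inactive = the rest, including low values that fail the filters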
M1 agonist conf: confirmation of rat M1 muscarinic receptor agonists; fluorescence change (max-min) at 10 µM; shares compounds with M1 ag; CHO-M1 cells, Fluo-4 calcium fluorescence, agonist mode; actives lie on both sides; 19% of 1,700 active;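 active = fluorescence change differs from the solvent-only DMSO control mean at a set confidence level in both duplicate runs; inconclusive = differs from solvent-only control mean in just one of two runs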;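 note: an EC20 dose of acetylcholine follows compound addition during the same imaging run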
M4 agonist ctr: rat M4 muscarinic agonism, M1 counter-screen | shares compounds with M1 ag | CHO M4/Gqi5 cells, Fluo-4 calcium fluorescence, agonist mode; actives lie on both sides | fluorescence change (max-min) at 10 µM | 9% of 1,700 active | AID 1741;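 active = fluorescence change differing from the plate's solvent-only control wells at 99.7% confidence in both duplicates, whether higher or lower; inconclusive = differs from solvent controls in only one of two duplicates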
A number is an active result; n = inactive; u = inconclusive; x = no result given. Shown are actives, neighbours in structure and some others; about 9.7% of the full set was active somewhere.

SMILES | M1 antag | Autofluor 339 | M1 ag | WNV protease inh | Abs 340nm | BAP1 block | M1 agonist conf | M4 agonist ctr
Cc1cc(Cl)ccc1OCc1nc(-c2ccc(O)cc2)n[nH]1 | n | n | 4.4 | n | n | n | n | n
CCOc1ccc(C2C(C#N)=C(N)Oc3n[nH]c(C)c32)cc1OC(=O)C1CC1 (stereo not given) | n | n | 4.6 | n | n | n | n | n
CCOC(=O)C1CCCN(CC(O)COc2ccc(OC)cc2C(C)(C)C)C1 (stereo not given) | -6.7 | n | 20 | n | n | n | 335 | n
Clc1ccc(CCNc2ncnc3nc[nH]c23)cc1 | -2.6 | n | 15 | n | n | n | u | u
CCc1cccc(NC(=O)Nc2cccs2)c1 | n | n | n | n | n | n | x | x
COc1ccc(C2CC(=O)C3=C(C2)Nc2ccccc2NC3c2ccccc2OCc2ccccc2)cc1 (stereo not given) | x | x | x | x | x | n | x | x
Cc1ccccc1OCCCC(=O)Nc1ccc(N2CCOCC2)cc1 | n | n | n | n | n | n | x | x
O=C(Nc1ccc2oc(-c3ccncc3)nc2c1)c1cccnc1 | x | x | x | x | x | n | x | x
Cn1c(-c2ccc3c(c2)OCO3)cnc1N | n | n | n | n | n | n | x | x
COc1ccccc1C1C=C(c2ccc(Cl)cc2)Nc2nc(NS(C)(=O)=O)nn21 (stereo not given) | n | 4 | 54 | n | n | n | 88 | n
COc1ccc(-c2noc(N3CCC(C(=O)N4CCN(c5ccccn5)CC4)CC3)n2)cc1 | n | n | 2.4 | n | n | n | n | n
COc1ccc(C2CC(=O)c3cnc(N4CCN(Cc5ccccc5)CC4)nc3C2)cc1 (stereo not given) | n | n | n | n | n | n | x | x
CCc1nc(C)cn1S(=O)(=O)c1cc(C)c(OC)cc1C | n | n | -3.7 | n | n | n | u | u
O=C(Nc1ccccc1)N1CCN(c2nc3ccccc3s2)CC1 | n | n | 4.7 | n | n | n | n | n
CCOc1ccc(-c2noc(COC)n2)cc1OC | n | n | 3.2 | n | n | n | n | n
O=C(Nc1nc2nc(-c3ccccc3)cc(-c3ccccc3)n2n1)c1ccco1 | n | 4 | 3.8 | n | n | n | -24 | n
N#Cc1ccc(COc2ccc(CCO)cc2-n2nc3ccccc3n2)cc1 | n | n | 5.5 | n | n | n | n | n
O=c1cc(CNC2CCCCC2)c2ccccc2[nH]1 | n | n | -3 | n | n | n | u | n
O=c1c2ccccc2nc2n1CCN2Cc1ccc(Cl)cc1 | n | 2.2 | 5.6 | n | n | n | u | n
O=C(Nc1ccc(N2CCOCC2)c(Cl)c1)c1ccc(Br)o1 | -2.5 | n | 11 | n | n | n | n | n
Cc1nn(-c2ccccc2)c2sc(C(=O)NC3CCCCC3)cc12 | n | n | n | n | n | n | x | x
CCOc1ccc(-c2nc(-c3ccc(OC)c(OC)c3)no2)cc1OCC | n | n | n | n | n | n | x | x
O=C(Oc1ccc(OC(=O)c2ccc3c(c2)C(=O)N(c2ccccn2)C3=O)cc1)c1ccc2c(c1)C(=O)N(c1ccccn1)C2=O | x | x | x | x | x | n | x | x
O=c1c(O)c(-c2cccs2)oc2ccccc12 | -1.6 | 3.7 | 140 | n | n | x | 696 | 622
COc1ccccc1NC(=O)c1c(NC(=O)c2ccccc2F)sc(-c2ccccc2)c1C | x | x | x | x | x | n | x | x
SMILES | M1 antag | Autofluor 339 | M1 ag | WNV protease inh | Abs 340nm | BAP1 block | M1 agonist conf | M4 agonist ctr
COc1ccc(OC)c2[nH]c(=O)c(CCNC(C)=O)cc12 | n | n | n | n | n | n | x | x
O=C(Nc1cccc2ccccc12)c1sc2cccc(Cl)c2c1Cl | x | x | x | x | x | n | x | x
CCc1c(-c2ccccc2)nc2nc(C)c(C)nn12 | n | 2.1 | 46 | n | n | n | 237 | 219
O=C(NCCCN1CCOCC1)c1ccccc1I | x | x | x | x | x | n | x | x
O=c1c2cc(Cl)ccc2[nH]c(=S)n1Cc1ccco1 | n | n | n | n | n | n | x | x
CC(=O)Nc1nc2n(n1)C(c1ccccc1)C=C(c1ccccc1)N2 (stereo not given) | n | n | 20 | n | n | n | 132 | n
CC(Oc1ccc(Cl)cc1Cl)C(=O)Nc1ccncc1 (stereo not given) | n | n | 7.3 | n | n | n | n | n
COc1ccc(NC(=O)c2oc3ccc(S(=O)(=O)N4CCC5(CC4)OCCO5)cc3c2C)cc1 | n | n | 13 | n | n | x | u | n
CC1=C(C)CS(=Nc2ccccc2)N(S(=O)(=O)c2ccccc2)C1 (stereo not given) | x | x | x | x | x | n | x | x
Cc1cccc(N2CCN(C(=O)c3cc4c(=O)n(C)c5ccccc5c4n3C)CC2C)c1 (stereo not given) | n | n | 5.5 | n | n | n | n | n
COc1ccc(CNC(=O)c2nn3c(c2Cl)NC(c2cccs2)CC3C(F)(F)F)cc1 (stereo not given) | x | x | x | x | x | n | x | x
Cc1ccc(C)c2[nH]c(=O)c(CCNC(=O)c3cc4ccccc4o3)cc12 | n | n | 2.9 | n | n | n | u | n
Cc1cccn2c(=O)cc(O)nc12 | x | x | x | x | x | n | x | x
Cc1c(C(=O)O)oc2ccc(S(=O)(=O)N3CC(C)CC(C)C3)cc12 (stereo not given) | -11 | n | 11 | n | n | n | n | u
Cn1c(C(=O)NC2CCCCCC2)cc2c(=O)n(C)c3ccccc3c21 | n | n | 3.8 | n | n | n | u | u
COc1cccc(C(=O)Nc2nnc(-c3ccncc3)s2)c1 | x | x | x | x | x | n | x | x
COc1cc(C(=O)OCn2nnc3ccccc3c2=O)cc(OC)c1OC | n | n | n | n | n | n | x | x
O=c1[nH]c2ccccc2nc1Cc1ccccc1 | n | n | n | n | n | x | x | x
Cc1c(C(=O)O)oc2ccc(S(=O)(=O)N3CCC(C)CC3)cc12 | n | n | n | n | n | n | x | x
CCCCCCNc1c(C(=O)OCC)c(=O)[nH]c2ccccc12 | n | n | 5.4 | n | n | n | n | n
Cc1cc(C)c2c(CC(=O)O)coc2c1 | n | n | n | n | n | n | x | x
COc1ccc2[nH]c(=O)c(CN(C(=O)c3cccnc3)c3ccccc3OC)cc2c1 | n | n | n | n | n | x | x | x
CCN=c1sc(C(=O)NCCc2ccccc2)cc(=O)n1CC | -2.9 | n | 12 | n | n | n | n | n

Bioassay records (PubChem)
